Dicer processing: inhibitors of Dicer pre-microRNA processing, primary screen, biochemical, cat-ELCCA, chemiluminescence. 47,000 tested, 6% active. AID 1347074, 2019. Endoribonuclease Dicer (Homo sapiens), Q9UPY3. z-score at 25 µM. cat-ELCCA pre-miR-21 Dicer processing; stronger effect = higher value; in the data active = z-score above about 3, passing the limit was not always enough;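 note: plate controls were vehicle for no effect and no enzyme for full effect; higher signal means more uncleaved substrate so more Dicer inhibition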
Target sequence (Q9UPY3 whole entry, looked up): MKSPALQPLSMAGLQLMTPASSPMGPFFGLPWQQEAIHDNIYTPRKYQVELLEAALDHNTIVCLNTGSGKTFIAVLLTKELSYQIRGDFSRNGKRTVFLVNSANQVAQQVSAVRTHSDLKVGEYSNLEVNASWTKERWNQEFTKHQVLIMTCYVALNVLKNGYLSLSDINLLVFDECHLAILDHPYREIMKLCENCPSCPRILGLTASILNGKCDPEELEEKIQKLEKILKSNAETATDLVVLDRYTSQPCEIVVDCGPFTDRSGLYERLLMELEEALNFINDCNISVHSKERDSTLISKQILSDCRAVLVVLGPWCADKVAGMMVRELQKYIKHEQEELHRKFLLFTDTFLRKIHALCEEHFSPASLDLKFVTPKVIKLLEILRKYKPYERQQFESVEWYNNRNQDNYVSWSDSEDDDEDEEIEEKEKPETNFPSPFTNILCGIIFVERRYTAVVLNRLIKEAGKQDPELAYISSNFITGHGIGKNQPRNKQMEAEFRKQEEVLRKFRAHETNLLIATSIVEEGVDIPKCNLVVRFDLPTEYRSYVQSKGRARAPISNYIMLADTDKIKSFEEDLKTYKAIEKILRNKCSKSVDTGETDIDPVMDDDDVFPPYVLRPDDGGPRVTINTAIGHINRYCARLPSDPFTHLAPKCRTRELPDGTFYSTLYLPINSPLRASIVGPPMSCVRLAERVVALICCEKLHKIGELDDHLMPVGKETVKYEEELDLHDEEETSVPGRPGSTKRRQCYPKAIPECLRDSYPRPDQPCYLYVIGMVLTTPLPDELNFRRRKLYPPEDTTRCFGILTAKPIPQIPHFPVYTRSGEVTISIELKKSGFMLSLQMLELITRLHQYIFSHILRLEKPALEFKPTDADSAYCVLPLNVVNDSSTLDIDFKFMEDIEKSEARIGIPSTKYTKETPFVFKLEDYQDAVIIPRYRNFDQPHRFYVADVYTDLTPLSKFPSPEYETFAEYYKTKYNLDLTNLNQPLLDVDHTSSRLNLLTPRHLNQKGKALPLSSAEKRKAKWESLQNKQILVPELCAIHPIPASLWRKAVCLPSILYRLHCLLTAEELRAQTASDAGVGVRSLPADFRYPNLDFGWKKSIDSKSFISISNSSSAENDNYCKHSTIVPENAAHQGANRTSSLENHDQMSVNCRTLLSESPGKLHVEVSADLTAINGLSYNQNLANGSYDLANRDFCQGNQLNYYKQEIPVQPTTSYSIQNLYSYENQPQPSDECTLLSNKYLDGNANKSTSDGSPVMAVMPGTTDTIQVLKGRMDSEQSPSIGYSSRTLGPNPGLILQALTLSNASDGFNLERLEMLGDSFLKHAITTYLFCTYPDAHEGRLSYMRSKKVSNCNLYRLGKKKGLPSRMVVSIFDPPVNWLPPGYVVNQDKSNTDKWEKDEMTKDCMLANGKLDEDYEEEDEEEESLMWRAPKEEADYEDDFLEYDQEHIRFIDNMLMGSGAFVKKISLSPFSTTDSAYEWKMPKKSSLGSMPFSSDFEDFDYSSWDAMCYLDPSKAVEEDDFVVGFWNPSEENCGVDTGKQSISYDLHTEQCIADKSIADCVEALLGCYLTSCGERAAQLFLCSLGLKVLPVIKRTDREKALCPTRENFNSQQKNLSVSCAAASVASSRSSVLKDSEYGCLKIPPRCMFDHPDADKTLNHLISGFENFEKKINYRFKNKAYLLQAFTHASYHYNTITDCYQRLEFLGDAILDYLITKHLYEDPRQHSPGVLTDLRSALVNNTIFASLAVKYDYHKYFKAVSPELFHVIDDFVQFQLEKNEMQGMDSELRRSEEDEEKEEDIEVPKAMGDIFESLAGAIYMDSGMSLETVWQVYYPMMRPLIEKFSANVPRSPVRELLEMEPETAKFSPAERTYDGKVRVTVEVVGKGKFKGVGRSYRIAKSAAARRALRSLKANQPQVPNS
Active calls of the source: *. Shown is part of a subset that was picked to be rich in hits.

Screening NC(=O)Cn1c(SC2CCCCC2)nc2ccccc21 returned Dicer processing 1.7.
Screening C=C(C)CC1C(=O)N(S(=O)(=O)c2ccccc2Cl)N=C1C (centres undefined) returned Dicer processing 1.3.
Screening CN(C)/C=C/C(=O)c1ccc(C#Cc2ccccc2)cc1 returned Dicer processing 1.4.
For O=C1CC(NCc2ccc3c(c2)OCO3)C(=O)N1c1ccc2c(c1)OCO2 (centres undefined) the results were Dicer processing -2.3.
Screening COC(=O)C1=C(C)NC(=O)CC1c1ccc(OC)cc1 (centres undefined) returned Dicer processing -0.24.
`CSc1ccc(CNCCNC(=O)c2nonc2N)cc1` gave Dicer processing 1.4.
CCc1c(O)nc(SCC(=O)N2CCc3ccccc32)n(-c2ccccc2)c1=O was read as Dicer processing -1.
Screening Cc1ccnc(NC(c2cccc(F)c2)c2ccc3cccnc3c2O)c1 (centres undefined) returned Dicer processing 11*.
For CC(C)(C)c1ccc2c(c1)CN(c1ccc(C(=O)O)cc1)CO2 the results were Dicer processing 3.9*.
CCOC(=O)Cn1nnc(N2CCCC2)n1 was read as Dicer processing -0.83.
Screening Cc1[nH]nc(-c2ccc(O)cc2O)c1Oc1ccccc1 returned Dicer processing -1.1.
CC(=O)[C@H]1CC[C@H]2[C@@H]3CCC4=CC(=O)CC[C@]4(C)[C@H]3CC[C@]12C was read as Dicer processing 1.4.
COc1ccc(OC)c(S(=O)(=O)Oc2ccc3ccccc3c2I)c1 was read as Dicer processing -0.26.
COC(=O)c1ccc(-n2ncnc2-c2cccc(Br)c2)cc1 was read as Dicer processing 2.3.
For CC(C)(C)c1ccc(S(=O)(=O)N(C(=O)c2cccnc2)c2ccc3oc(=O)sc3c2)cc1 the results were Dicer processing 4.6*.
For CC1CC(=O)N(c2ccc(F)cc2F)C(=O)C1 the results were Dicer processing 0.35.
For COC(=O)C1=C(C)NC2=C(C(=O)CCC2)C1c1ccc(C#Cc2ccccc2)s1 (centres undefined) the results were Dicer processing 3.1*.
Screening Oc1ccccc1-c1nc(/C=C/c2ccccc2Cl)no1 returned Dicer processing 13.
For CSC(N)=Nc1csc(C(F)(F)F)c1-c1ccccc1 the results were Dicer processing 1.6.
`O=c1[nH]c(SCc2ccccc2)nc2c1CCC2` gave Dicer processing -1.
Screening COC(=O)c1sc(N2C(=O)c3oc4ccc(C)cc4c(=O)c3C2c2ccccc2F)nc1C (centres undefined) returned Dicer processing 0.21.
`CCOC(=O)c1cnn2c(C(F)F)cc(-c3ccc(C)cc3)nc12` gave Dicer processing 3.5*.
`CCNC(=S)N/N=C/c1cc(OC)c(OC)c(OC)c1` gave Dicer processing 1.6.
CC1(C)Cc2nc3sc4c(N5CCOCC5)ncnc4c3cc2CO1 was read as Dicer processing 1.8.
`S=C(Nc1ccc2[nH]ccc2c1)Nc1ccccc1N1CCOCC1` gave Dicer processing 4.6*.
Screening O=C(CSc1nnc(-c2ccccc2)c(-c2ccccc2)n1)N1CCc2ccccc21 returned Dicer processing -0.32.
`CCOc1ccc(/C=N/NC(=S)Nc2ccc(S(=O)(=O)N3CCCCC3)cc2)cc1` gave Dicer processing 7.3*.
Screening CCOC(=O)c1c(NC(=O)CNC(C)(C)C)sc2c1CCCCC2 returned Dicer processing -2.4.
Screening CCOC(=O)C1=C(CC)NC2=C(C(=O)CCC2)C1c1ccc(Br)cc1 (centres undefined) returned Dicer processing -0.51.
For Cc1cccn2cc(-c3cccc(S(=O)(=O)N4CCCC4)c3)nc12 the results were Dicer processing -0.04.
CC(C)OC(=O)Cn1cnc([N+](=O)[O-])n1 was read as Dicer processing -0.76.
COCCCNC(=O)c1nc2ccccc2c(=O)n1/N=C/N(C)C was read as Dicer processing 0.57.
Screening Cn1c(=O)c2c3nc4cc([N+](=O)[O-])ccc4cc3c(=O)n(C)c2n(C)c1=O returned Dicer processing -0.92.
Screening COC(=O)C1=C(C)NC2=C(C(=O)CC(C)(C)C2)C1c1cccc(Oc2ccccc2)c1 (centres undefined) returned Dicer processing 0.19.
O=C(NCc1ccccn1)C1c2ccccc2Oc2ccccc21 was read as Dicer processing 3.1*.
CCCc1c(C)c(C#N)c2nc3ccccc3n2c1NCCCn1ccnc1 was read as Dicer processing -1.9.
For COc1ccc(Nc2nc(-c3ccccn3)cs2)cc1 the results were Dicer processing 6.4*.
COC(=O)c1cc(=O)n2c(c1C(=O)c1cccs1)SCC2 was read as Dicer processing 6.8*.
`COc1cccc(OC)c1NC(=O)NC(=O)c1c(OC)c(Br)cc([N+](=O)[O-])c1OC` gave Dicer processing 8.8.
For O=[N+]([O-])c1cnc(Sc2nnc(-c3ccco3)n2-c2ccc(OCc3ccccc3)cc2)s1 the results were Dicer processing -0.96.
COC(=O)C1=NN(c2ccc(OC)cc2)C2C(=O)N(c3ccc(Br)cc3)C(=O)C12 (centres undefined) was read as Dicer processing 0.67.
CCCCn1c2ccccc2c2nc3cc(OC)c(OC)cc3nc21 was read as Dicer processing 1.
`CN(C)CCCNc1ccc([N+](=O)[O-])c(N2CCOCC2)c1C#N` gave Dicer processing 1.2.
Screening Cc1cc(=O)[nH]c(N/N=C/c2ccccc2O)n1 returned Dicer processing 0.27.
For Cc1nn(C(=O)c2c(-c3c(Cl)cccc3Cl)noc2C)c(C)c1Br the results were Dicer processing 0.64.
For Cc1ccc(C(=O)Nc2ccccc2SCc2noc(-c3cccs3)n2)cc1 the results were Dicer processing -1.
Cc1ccc(NC(=S)NN(C)C)cc1C was read as Dicer processing -1.6.
`Cc1nc(C(F)(F)F)ccc1C(=O)N1CCSCC1` gave Dicer processing -0.12.
O=[N+]([O-])c1ccsc1Oc1ccc(Cl)cc1 was read as Dicer processing 0.96.
O=C(O)c1ccc(Cn2cccn2)o1 was read as Dicer processing 1.
`CC(=O)CSc1n[nH]c(CN2c3ccccc3Sc3ccccc32)n1` gave Dicer processing 3.5*.
Screening CN=C(Nc1ccc(C)cc1C)SC returned Dicer processing 0.13.
`COCCCN1C(=O)C(=O)/C(=C(\O)c2ccc(C)cc2)C12C(=O)N(C)c1ccccc12` (centres undefined) gave Dicer processing -1.7.
For CN(C(=O)c1ccccc1)C(=O)N(C)C(=O)c1ccccc1 the results were Dicer processing -1.4.
Cc1nc(-c2coc3c(C)c(O)c(CN(C)C)cc3c2=O)cs1 was read as Dicer processing -0.18.
Screening O=C1NC(=O)/C(=C/c2ccc(OS(=O)(=O)c3cc(Cl)cc(Cl)c3)cc2)N1 returned Dicer processing -0.17.
`NC(/C=C/c1cc(C(F)(F)F)cc(C(F)(F)F)c1)=N\O` gave Dicer processing -0.33.
Screening O=C(O)[C@@H](Cc1ccccc1)NC(=O)C(Cl)(Cl)Cl returned Dicer processing 0.15.
Screening CCOC(=O)C(C)Sc1n[nH]c(=O)[nH]c1=O (centres undefined) returned Dicer processing -0.57.
`COC(=O)Cn1c(=O)oc2ccc(C)cc21` gave Dicer processing 3.7*.
